Experimental data: PubChem BioAssay (EPA / NIEHS)
Values joined by “and” are separate entries in the source; they are usually repeats but may differ in a detail not shown here. Equal entries are not always repeated. Records with an inconclusive call do not appear. Active and inactive are the calls of the source. The calls were made as follows: active = hit-call score of the fitted dose curve at least 0.9, where 1 is the maximum; inconclusive = response in the unintended direction; inactive = score below 0.9.

Legend:
[1] = biological target: human Constitutive Androstane Receptor (CAR), NR1I3 (gene 9970) (UniProt Q14994); test: NVS_NR_hCAR_Antagonist: NovaScreen (NVS) Nuclear Receptor Binding Assay for human Constitutive Androstane Receptor Antagonism (CAR) (AID 2283344)
In short: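 Single 25 uM duplicate primary screen, with concentration-series follow-up on actives. Cell-free binding format run in antagonist mode, TR-FRET signal taken 1 h post-dose; activity is signal loss relative to DMSO.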

[2] = biological target: bovine Estrogen Receptor (ER), ESR1 (gene 407238) (UniProt P49884); test: NVS_NR_bER: NovaScreen (NVS) Nuclear Receptor Binding Assay for bovine Estrogen Receptor (ER) (AID 2283345);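 also: actives lower the bound radioligand count which means they displace the ER ligand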
In short: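 Cell-free radioligand binding with bovine uterine membrane extracts, read 18 hours after dosing by scintillation counting. Loss of signal versus DMSO baseline indicates displacement. Primary screen run in duplicate at 25 uM, actives followed in concentration series.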

[3] = biological target: Estrogen receptor (Homo sapiens) (UniProt P03372); test: NVS_NR_hER: NovaScreen (NVS) Nuclear Receptor Binding Assay for human Estrogen Receptor (ER) (AID 2283348)
In short: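 Cell-free MCF7-derived ER preparation, specific radioligand displaced by test compound, read by scintillation counting 18 h post-dosing. Duplicate single-point 25 uM screen, then concentration-response confirmation; DMSO baseline.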

[4] = biological target: Estrogen receptor (Homo sapiens) (UniProt P03372); test: OT_ER_ERaERa_1440: Odyssey Thera (OT) 24-hour HEK293T Protein-Complementation Assay for Estrogen Receptor-alpha/-alpha Homodimer (AID 2283349);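 also: hits raise fluorescence above DMSO for agonists and antagonists alike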
In short: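 HEK293T, stable ERα LBD (aa 310-547) homodimer PCA; 24 h compound exposure; mean fluorescence intensity (nuclear for agonists, nuclear plus cytoplasmic for antagonists) vs vehicle; positive fitting direction, DMSO baseline.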

[5] = biological target: Estrogen receptor (Homo sapiens) (UniProt P03372); test: OT_ER_ERaERa_0480: Odyssey Thera (OT) 8-hour HEK293T Protein-Complementation Assay for Estrogen Receptor-alpha/-alpha Homodimer (AID 2283351);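 also: rise in fluorescence from reassembled reporter fragments on ERα LBD homodimer in nucleus or whole cell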
In short: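 Cells were treated for 8 hours, then imaged on a laser scanning plate cytometer. Complementation of reporter fragments fused to the human ERα ligand-binding domain (residues 310-547) in HEK293T gave fluorescence, and gain of signal over vehicle was fitted.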

[6] = biological target: Estrogen receptor (Homo sapiens) + Estrogen receptor beta (Homo sapiens) (UniProt P03372+Q92731); test: OT_ER_ERaERb_0480: Odyssey Thera (OT) 8-hour HEK293T Protein-Complementation Assay for Estrogen Receptor-alpha/-beta Heterodimer (AID 2283352)
In short: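 HEK293T protein-fragment complementation assay of ER-alpha/ER-beta LBD heterodimerisation, read 8 h after dosing. Mean nuclear/cytoplasmic fluorescence intensity measured by laser scanning cytometry; gain of signal fitted relative to DMSO.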

[7] = biological target: chimpanzee Androgen Receptor (AR), AR (gene 747460) (UniProt O97775); test: NVS_NR_cAR: NovaScreen (NVS) Nuclear Receptor Binding Assay for chimpanzee Androgen Receptor (AR) (AID 2283346);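 also: radioligand displacement from AR measured by scintillation counting in a cell-free assay; a loss of bound radioligand signal versus DMSO counts as binding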
In short: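 Cell-free competition binding with insect-cell (Sf9/Sf21) extracted chimpanzee AR; scintillation signal from lysate at 72 h. Screened in duplicate at 25 uM, then concentration-response for actives; fitting relative to DMSO.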

[8] = tested on: guinea pig Histamine Receptor (H2), gene 100729734; test: NVS_GPCR_gH2: NovaScreen (NVS) G Protein-Coupled Receptor Assay for guinea pig Histamine Receptor (H2) (AID 2283342)
In short: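 Guinea pig striatal membrane preparation with specific radioligand; bound counts measured by filtration and scintillation 1 h post-dosing, DMSO as baseline. Chemicals passing a 25 uM duplicate screen were titrated to a 50 uM maximum.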

[9] = biological target: Bile acid receptor (Homo sapiens) (UniProt Q96RI1); test: NVS_NR_hFXR_Agonist: NovaScreen (NVS) Nuclear Receptor Binding Assay for human Farnesoid X Receptor Agonism (FXR) (AID 2283347)
Description: NVS_NR_hFXR_Agonist is a biochemical, single-readout assay that uses extracted gene-proteins in a cell-free assay. Measurements were taken 1 hour after chemical dosing in a 384-well plate.NVS_NR_hFXR_Agonist is one of one assay component(s) measured or calculated from the NVS_NR_hFXR_Agonist assay. It is designed to make measurements of fluorescent resonance energy transfer, a form of binding reporter, as detected with fluorescent resonance energy transfer signals by Time-Resolved Fluorescence Resonance Energy Transfer (TR-FRET) technology.Data from the assay component NVS_NR_hFXR_Agonist was analyzed into 1 assay endpoint. This assay endpoint, NVS_NR_hFXR_Agonist, was analyzed in the positive analysis fitting direction relative to DMSO as the negative control and baseline of activity. Using a type of binding reporter, gain-of-signal activity can be used to understand changes in the binding as they relate to the gene NR1H4. Furthermore, this assay endpoint can be referred to as a primary readout, because the performed assay has only produced 1 assay endpoint. To generalize the intended target to other relatable targets, this assay endpoint is annotated to the nuclear receptor intended target family, where the subfamily is non-steroidal.
Binding assays used specific radioligands (tritiated, iodinated) with non-radioactive competitive displacement ligands in agonist or antagonist protocols (as indicated) and various reference compounds and inhibitors to titrate specific binding to receptors and transporters. Most enzyme assays (CYPs, kinases, phosphatases, proteases, HDACs) used recombinant protein and specific substrates (fluorescence mostly, some colorimetric and radioactive) and inhibitors, followed by a biochemical separation of substrate and product. All assays for the biochemical HTS were initially run in duplicate at a single concentration (10 uM for CYP450 assays and 25 uM for all others). […] Each assay was run with positive and negative controls, and concurrent controls on every plate. The follow-up (secondary) screen tested active chemical-pairs in concentration series, as well as a few additional assays not tested in the primary screen, some selected negative inactives, and several cases re-run in the concentration series for confirmatory purposes.

[10] = biological target: Bile acid receptor (Homo sapiens) (UniProt Q96RI1); test: NVS_NR_hFXR_Antagonist: NovaScreen (NVS) Nuclear Receptor Binding Assay for human Farnesoid X Receptor Antagonism (FXR) (AID 2283350)
In short: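 Antagonist-format time-resolved FRET binding assay with extracted human receptor protein, read 1 hour after compound addition. Compounds first screened at 25 uM in duplicate, then actives tested in concentration series, with loss of signal relative to DMSO.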

Measured: AC50

Sequence of bovine Estrogen Receptor (ER), ESR1 (gene 407238) (P49884 whole entry, looked up): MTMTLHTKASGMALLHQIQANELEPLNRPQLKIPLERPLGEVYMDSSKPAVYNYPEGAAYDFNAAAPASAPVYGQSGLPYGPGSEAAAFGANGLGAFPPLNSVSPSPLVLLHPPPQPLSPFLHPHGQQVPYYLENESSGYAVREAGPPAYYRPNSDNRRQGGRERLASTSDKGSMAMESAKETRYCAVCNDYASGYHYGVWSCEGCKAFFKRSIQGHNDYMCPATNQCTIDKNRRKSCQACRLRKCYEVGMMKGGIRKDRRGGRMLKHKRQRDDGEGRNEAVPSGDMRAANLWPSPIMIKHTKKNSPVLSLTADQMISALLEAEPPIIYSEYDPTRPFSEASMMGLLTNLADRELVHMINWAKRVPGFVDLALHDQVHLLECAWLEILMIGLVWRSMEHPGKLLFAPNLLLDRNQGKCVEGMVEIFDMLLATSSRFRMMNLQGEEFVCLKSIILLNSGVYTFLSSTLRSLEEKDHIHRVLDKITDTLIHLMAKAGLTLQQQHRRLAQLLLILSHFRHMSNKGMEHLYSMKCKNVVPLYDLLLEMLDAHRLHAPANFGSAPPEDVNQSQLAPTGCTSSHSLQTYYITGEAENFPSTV
Sequence of chimpanzee Androgen Receptor (AR), AR (gene 747460) (O97775 whole entry, looked up): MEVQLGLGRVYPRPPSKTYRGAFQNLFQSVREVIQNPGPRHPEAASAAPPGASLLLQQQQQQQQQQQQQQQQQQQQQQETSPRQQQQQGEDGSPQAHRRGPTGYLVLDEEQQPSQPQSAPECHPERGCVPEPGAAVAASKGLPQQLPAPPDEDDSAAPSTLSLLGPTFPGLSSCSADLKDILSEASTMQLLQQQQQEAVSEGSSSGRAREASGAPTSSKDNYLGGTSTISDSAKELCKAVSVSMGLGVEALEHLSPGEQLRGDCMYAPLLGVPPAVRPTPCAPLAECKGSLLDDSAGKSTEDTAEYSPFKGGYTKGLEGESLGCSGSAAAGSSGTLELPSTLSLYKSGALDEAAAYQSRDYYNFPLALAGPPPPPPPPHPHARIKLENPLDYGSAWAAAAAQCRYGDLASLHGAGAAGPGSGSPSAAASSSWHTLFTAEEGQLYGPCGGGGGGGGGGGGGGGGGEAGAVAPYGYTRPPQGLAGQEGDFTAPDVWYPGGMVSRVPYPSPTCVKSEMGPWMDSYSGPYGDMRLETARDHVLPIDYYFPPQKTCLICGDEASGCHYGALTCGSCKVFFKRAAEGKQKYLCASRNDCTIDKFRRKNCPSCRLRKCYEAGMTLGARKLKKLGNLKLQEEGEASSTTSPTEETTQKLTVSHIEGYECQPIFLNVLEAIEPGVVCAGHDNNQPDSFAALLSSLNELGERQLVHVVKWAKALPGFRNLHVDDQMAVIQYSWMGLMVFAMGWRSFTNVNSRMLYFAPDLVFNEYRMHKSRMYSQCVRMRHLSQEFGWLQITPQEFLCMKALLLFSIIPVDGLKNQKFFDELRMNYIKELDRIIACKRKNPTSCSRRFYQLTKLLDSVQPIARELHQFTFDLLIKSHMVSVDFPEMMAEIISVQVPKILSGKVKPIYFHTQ
Sequence of Estrogen receptor (Homo sapiens) (P03372 whole entry, looked up, the tested form may be a part): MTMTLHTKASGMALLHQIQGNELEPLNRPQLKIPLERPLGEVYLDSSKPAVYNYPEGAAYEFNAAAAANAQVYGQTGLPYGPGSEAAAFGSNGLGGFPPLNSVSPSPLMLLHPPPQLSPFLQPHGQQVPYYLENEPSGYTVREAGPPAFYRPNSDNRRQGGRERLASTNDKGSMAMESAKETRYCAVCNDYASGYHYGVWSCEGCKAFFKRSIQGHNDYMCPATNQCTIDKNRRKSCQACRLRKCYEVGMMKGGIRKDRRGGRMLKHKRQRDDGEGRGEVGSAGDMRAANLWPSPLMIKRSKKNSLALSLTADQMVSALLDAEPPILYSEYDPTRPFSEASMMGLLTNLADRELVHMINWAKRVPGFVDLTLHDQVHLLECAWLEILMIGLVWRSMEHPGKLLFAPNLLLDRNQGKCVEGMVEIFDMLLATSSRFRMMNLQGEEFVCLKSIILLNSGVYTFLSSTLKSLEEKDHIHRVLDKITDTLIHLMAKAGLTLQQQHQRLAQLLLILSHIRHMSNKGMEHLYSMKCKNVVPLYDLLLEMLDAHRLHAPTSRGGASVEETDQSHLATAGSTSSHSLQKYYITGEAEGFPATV
Sequence of Estrogen receptor (Homo sapiens) + Estrogen receptor beta (Homo sapiens) (P03372 whole entry, looked up, the tested form may be a part): as above
Sequence of Estrogen receptor (Homo sapiens) + Estrogen receptor beta (Homo sapiens) (Q92731 whole entry, looked up, the tested form may be a part): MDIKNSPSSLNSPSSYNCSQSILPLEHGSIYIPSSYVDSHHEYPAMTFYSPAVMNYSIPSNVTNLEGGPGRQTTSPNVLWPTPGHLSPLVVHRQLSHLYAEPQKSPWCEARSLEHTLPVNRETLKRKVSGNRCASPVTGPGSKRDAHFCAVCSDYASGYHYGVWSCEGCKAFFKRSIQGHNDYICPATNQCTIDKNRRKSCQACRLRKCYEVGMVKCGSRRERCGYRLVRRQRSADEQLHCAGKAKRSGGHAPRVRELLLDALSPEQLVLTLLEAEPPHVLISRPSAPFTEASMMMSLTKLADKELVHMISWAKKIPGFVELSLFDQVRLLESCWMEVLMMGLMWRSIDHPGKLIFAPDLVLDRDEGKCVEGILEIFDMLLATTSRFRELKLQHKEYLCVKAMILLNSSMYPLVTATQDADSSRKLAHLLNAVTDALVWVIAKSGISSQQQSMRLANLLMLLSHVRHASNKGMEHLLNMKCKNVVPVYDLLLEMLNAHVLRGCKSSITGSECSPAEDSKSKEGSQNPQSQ
Sequence of human Constitutive Androstane Receptor (CAR), NR1I3 (gene 9970) (Q14994 whole entry, looked up): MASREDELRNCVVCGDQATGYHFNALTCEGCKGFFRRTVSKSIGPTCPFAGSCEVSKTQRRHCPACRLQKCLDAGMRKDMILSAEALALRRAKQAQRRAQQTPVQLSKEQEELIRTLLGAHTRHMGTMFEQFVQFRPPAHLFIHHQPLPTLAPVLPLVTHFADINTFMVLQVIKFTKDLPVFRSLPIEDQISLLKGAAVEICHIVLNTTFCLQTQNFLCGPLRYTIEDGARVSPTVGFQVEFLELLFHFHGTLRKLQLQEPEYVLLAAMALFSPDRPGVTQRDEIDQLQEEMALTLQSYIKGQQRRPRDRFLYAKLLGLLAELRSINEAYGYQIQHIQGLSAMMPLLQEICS
Sequence of Bile acid receptor (Homo sapiens) (Q96RI1 whole entry, looked up): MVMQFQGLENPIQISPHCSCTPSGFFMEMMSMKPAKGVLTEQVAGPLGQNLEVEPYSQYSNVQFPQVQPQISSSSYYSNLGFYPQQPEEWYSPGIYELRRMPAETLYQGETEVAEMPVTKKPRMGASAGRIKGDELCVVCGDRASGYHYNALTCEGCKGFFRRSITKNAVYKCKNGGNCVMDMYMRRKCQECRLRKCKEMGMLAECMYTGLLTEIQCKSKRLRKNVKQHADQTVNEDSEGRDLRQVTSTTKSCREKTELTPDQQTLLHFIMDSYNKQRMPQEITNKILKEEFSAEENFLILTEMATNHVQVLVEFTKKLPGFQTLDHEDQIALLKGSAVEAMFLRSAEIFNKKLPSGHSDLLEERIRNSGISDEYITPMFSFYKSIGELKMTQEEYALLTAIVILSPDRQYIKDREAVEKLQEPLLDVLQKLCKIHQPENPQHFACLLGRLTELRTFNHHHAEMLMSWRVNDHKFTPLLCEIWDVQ

CCCCC(CC)COC(=O)c1ccccc1C(=O)OCC(CC)CCCC (stereo unspecified)
active: [4] 66 µM | [6] 66.9 µM
inactive: [1] | [2] | [3] | [5]

CNC(=O)ON=CC(C)(C)SC
inactive: [1] | [4] | [5]

CCCCOC(=O)c1ccccc1C(=O)OCCCC
active: [4] 35.4 µM and 46.5 µM and 60 µM | [5] 46.7 µM and 37.4 µM and 35.4 µM | [6] 33.1 µM and 25.9 µM and 23.5 µM
inactive: [1] | [2] | [7] | [3]

CCON=C(CC)C1=C(O)CC(c2c(C)cc(C)cc2C)CC1=O (stereo unspecified)
inactive: [1] | [4] | [5]

CCOC(=O)CC(SP(=S)(OC)OC)C(=O)OCC (stereo unspecified)
inactive: [3] | [4] | [5]
active: [1] 18.6 µM

COc1nc(C)nc(NC(=O)NS(=O)(=O)c2ccccc2CCC(F)(F)F)n1
inactive: [1]

C=CCC1=C(C)C(OC(=O)C2C(C=C(C)C)C2(C)C)CC1=O (stereo unspecified)
inactive: [8] | [2] | [7] | [9] | [3] | [4] | [5]

OC(c1ccc(Cl)cc1)(c1cncnc1)c1ccccc1Cl (stereo unspecified)
active: [1] 25 µM | [6] 11.9 µM
inactive: [2] | [7] | [3] | [4] | [5]

O=C(O)COc1nc(Cl)c(Cl)cc1Cl
inactive: [1] | [4] | [5]

CCOP(=S)(OCC)SCn1c(=O)oc2cc(Cl)ccc21
inactive: [8] | [1] | [4] | [5]

N#Cc1cc(Br)c(O)c(Br)c1
inactive: [1] | [2] | [3] | [4] | [10] | [5]
